Consider 47 compounds from PubChem BioAssay AID2685 (National Center for Advancing Translational Sciences (NCATS), 2010).

Values joined by “and” are separate entries in the source; they are usually repeats but may differ in a detail not shown here. Equal values may be shown once. About 2,100 (0.66%) of roughly 320,000 compounds were called active. Roughly 53% stayed inconclusive and do not appear here. Calls follow the shape of the dose curve; as a rule, active = well fitted inhibition curve with a large enough effect in the signal ratio, with a control signal flat (not every such curve was filed as active); inconclusive = small, poorly fitted or top-dose-only effect, or effect the other way, or a change in a side signal; inactive = flat fitted curve, though single readings scatter; the % refers to the signal ratio. Only a selection was taken, and actives are over-represented in it overall.
Potency is read from the fitted curve at half-maximal effect.

A short description of the test: qHTS Assay for Lipid Storage Modulators in Drosophila S3 Cells.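 As to cell number change: cells counted by Cell Tracker Red CMTPX staining in the red channel.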 To be noted: BODIPY lipid droplet fluorescence, 18-24 h, cells fed with added oleic acid; cell number change: measured here: cell count max response; series mostly up to 46.1 µM. Put shortly:
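Drosophila S3 cells loaded with oleic acid (400 uM, as added) and compounds at several concentrations; lipid droplets imaged by 488-nm laser-scanning cytometry, 500–530 nm intensity and object ratio to cell channel. Percent activity normalized to 20 uM Triacsin C.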
For orientation: Quantitative high-throughput screening tests each substance at several concentrations.
On to `CC(=C1C(=O)c2ccccc2C1=O)N1CCN(Cc2ccccc2)CC1`, for which the Potency result was “inactive” and the cell number change is 11.8%.
Consider `Cc1c(CC(=O)O)c(=O)oc2cc3c(cc12)CCC(C)(C)O3`, for which the Potency entry was “inactive” and the cell number change came to 4.46%.
`CCOC(=O)CNC(=O)CSc1ncnc2c1cnn2-c1ccc(C)cc1`: the Potency entry was “inactive” and the cell number change is -17%.
Take `CC(=Nc1ccccc1O)c1sc2ccccc2c1O`: the Potency is 25.9 µM (active) and the cell number change was -13.3%.
The corresponding values for `COC(=O)c1ccc(C2C(C(=O)OCC(C)C)=C(C)N=C3SCCC(=O)N32)cc1` (configuration not stated) are “inactive” and -2.78%.
The corresponding values for `Cc1cc(O)c(C(C)C)cc1NS(=O)(=O)c1ccccc1` are “inactive” and -16.1%.
The corresponding values for `Cc1ccccc1N1C(=O)C(Oc2ccc(Cl)cc2)C1CNCCCOC(C)C` (configuration not stated) are 23.1 µM (active) and -13.5%.
For `COc1ccc(NC(=S)N(CCc2nc3cc(C)c(C)cc3[nH]2)Cc2cccnc2)cc1`, the Potency entry is “inactive”.
In the case of `Cc1ccc(S(=O)(=O)N(CC(=O)O)Cc2ccco2)cc1`, the Potency result is “inactive” and the cell number change was 0.734%.
Take `CC(=O)Nc1cccc(NC(=O)c2cccc(OCc3ccccc3)c2)c1`: the Potency result is “inactive” and the cell number change came to -0.179%.
The corresponding values for `Cc1ccc(C(=O)N2CCN(c3ccc(NC(=O)c4cccnc4)cc3)CC2)cc1` are “inactive” and 4.57%.
In the case of `CCOc1ccc(/C=N/NC(=O)c2cc3ccccc3cc2OC)cc1`, the Potency result is “inactive”.
For `CNc1ccc(Oc2c(F)c(F)nc(F)c2F)cc1`, the Potency result was “inactive” and the cell number change is -27.7%.
In the case of `Cc1cc(C)n(CC(=O)NC2CCCc3c2cnn3-c2ccccc2F)n1` (configuration not stated), the Potency result was “inactive” and the cell number change is -1.7%.
In the same order, the values of `c1ccc(C[n+]2c(-c3ccccc3)csc2Nc2ccccc2)cc1` are “inactive” and -10.6%.
For `CCOc1ccc(/C=C2\SC(=S)N(CCC(=O)Nc3ccc(C(=O)O)cc3)C2=O)cc1`, the Potency entry was “inactive” and the cell number change worked out at 8.29%.
In the same order, the values of `CC1=C(C(=O)OCC2CCCO2)C(c2ccc(Cl)c(Cl)c2)NC(=O)N1` (configuration not stated) are “inactive” and 6.97%.
Regarding `CN1CCN(NC(=O)Nc2ccc(F)cc2)CC1`, the Potency entry is “inactive” and the cell number change is 17.8%.
With `CC(C)CN1CCN(Cc2cnc(N3CCOCC3)s2)CC1CCO` (configuration not stated), the Potency entry is “inactive” and the cell number change was 24.7%.
In the same order, the values of `O=C(COc1ccc(Cl)cc1Cl)N/N=C/c1ccc(OC2OC(CO)C(O)C(O)C2O)cc1` (configuration not stated) are “inactive” and 14.9%.
The corresponding values for `O=S1(=O)CC/C(=N\O)c2ccccc21` are “inactive” and 0.644%.
The corresponding values for `CCc1cccc(NC(=O)NC(=O)Cn2nnc(C(=O)OC)c2C(=O)OC)c1` are “inactive” and 1.8%.
On to `Cc1cc(C(=O)Nc2cccc(NC(=O)c3ccco3)c2)ccc1[N+](=O)[O-]`, for which the Potency was 1.84 µM (active) and the cell number change was -29.7%.
For `CCOC(=O)c1cc(-c2ccc(OC)cc2)n(CCC(=O)NC2CCN(Cc3ccccc3)CC2)c1C`, the Potency entry is “inactive” and the cell number change is 11%.
Turning to `C[C@H](NC(=O)C1(c2ccccc2)CCN(C(=O)[C@H]2CSCN2C(=O)OC(C)(C)C)CC1)C(=O)O`, the Potency was -15.3% and -9.67%.
With `Cc1ccc(CN2CCN(Cc3cnc(N4CCOCC4)s3)CC2CCO)cc1` (configuration not stated), the Potency result is “inactive” and the cell number change was -2.17%.
`COC(=O)[C@@H](NC(=O)NC1CCCCC1C)C(C)C` (some centres not stated): the Potency entry is “inactive” and the cell number change was 5.72%.
Turning to `Cc1ccc(-c2csc(NC(=O)c3cccc(S(=O)(=O)N4CCN(C)CC4)c3)n2)cc1`, the Potency entry is “inactive” and the cell number change is 13%.
Take `Cc1n[nH]c(C)c1C(=O)CC1(O)C(=O)N(CCc2ccccc2)c2ccc(Br)cc21` (configuration not stated): the Potency result is “inactive” and the cell number change is 12.8%.
Regarding `C/C(=N\O)C1CC(CC(=O)O)C1(C)C` (configuration not stated), the Potency was 2.06 µM (active) and the cell number change stood at 4.13%.
As for `CCOc1cc(C(=O)OCC(=O)N(C)c2ccccc2)cc(OCC)c1OCC`, the Potency result was “inactive” and the cell number change was 9.01%.
Turning to `CC1Cc2ccccc2N1C(=O)CNc1ccccc1N1CCCCC1` (configuration not stated), the Potency entry is “inactive” and the cell number change is 1.48%.
In the same order, the values of `Cc1cc(C)c2[nH]c(=O)c(CN(C(=O)C3CCCO3)C3CCCC3)cc2c1` (configuration not stated) are “inactive” and 9.83%.
In the same order, the values of `COc1cc(C(=O)N2CCN(C)CC2)cc(OC)c1OC` are “inactive” and -9.94%.
For the compound `O=C(COC(=O)c1cc(Cl)ccc1Cl)NCCN1C(=O)CSC1=O`, the Potency entry is “inactive” and the cell number change was -6.51%.
The corresponding values for `Cn1c(=O)c2cc3c(nc2n(C)c1=O)CC(c1ccccc1)CC3=O` (configuration not stated) are “inactive” and 11.1%.
In the case of `C=CCN(c1ccc(C(=O)OC)cc1)S(=O)(=O)c1ccccc1`, the Potency entry is “inactive”.
As for `CCc1nn(C(CC)C(=O)NCc2cccc(OC)c2)c(=O)c2cc3occc3n12` (configuration not stated), the Potency entry was “inactive”.
Same read-out and setting: the figure for `CC(=O)c1ccc(OC(C)C)c(CC(C(N)=O)C(N)=O)c1` is 25.9 µM (active).
As for `COc1ccc(NC(=O)CN(C)C(=O)/C=C/c2ccc(OCc3ccccc3)cc2)cc1`, the Potency is 0.731 µM (active) and the cell number change is -11.8%.
`O=C(/C=C/c1cccc([N+](=O)[O-])c1)N1CCN(c2ccc(F)cc2)CC1`: the Potency was 20.6 µM (active) and the cell number change was found to be 2.7%.
The corresponding values for `N#C/C(=C\c1c[nH]c2ccccc12)c1nnc2n1CCCCC2` are “inactive” and 6.3%.
In the same order, the values of `Cc1sc2nc(CN3CCOCC3)[nH]c(=O)c2c1-c1ccccc1` are “inactive” and -18.1%.
In the same order, the values of `CC(/C=N/NC(=O)c1cccnc1)=C\c1ccco1` are “inactive” and 4.96%.
Consider `CCCN1CCN(CCCNC(=O)c2ccc3nc(N4CCC(C)CC4)sc3c2)CC1`, for which the Potency entry is “inactive” and the cell number change is -11.1%.
As for `O=C(CCc1nnc2n(Cc3ccc(Cl)cc3)c(=O)c3ccccc3n12)NCCCN1CCOCC1`, the Potency entry was “inactive”.
Take `Cc1nc2ccc(NC(=S)NC(C)C)cc2nc1C`: the Potency result was “inactive” and the cell number change was determined as -1.16%.
